High-throughput results: PubChem, National Center for Advancing Translational Sciences (NCATS)
Rows were chosen to be rich in hits. Some 12% of all compounds tested hit in one or more screens of this group.
HCV inh: HCV inhibition | Huh7.5.1 HCVcc-Cre infection, luciferase reporter, 44 h | Potency, µM (doses to about 41.8 µM), without a hit: at the top dose activity change, negative = inhibition, most hits filed as inhibitors | 3.4% of 340,000 active | AID 651820; further: potency means the concentration at half of the fitted maximal effect; on the % scale 0 is the no-effect control and ±100 the full control effect
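After 44 h co-culture of compound, cells and HCVcc-Cre (~0.5 moi), substrate is added for 15 min at room temperature and luciferase measured over 15 sec. Cells were seeded at 1,000/well and pre-cultured 4 h.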
Pf growth 48h: inhibits P. falciparum growth in the first generation, 48 h | P. falciparum luciferase growth in erythrocytes, 48 h | AID 504832 | Potency, µM (titrated, usually from 28.7 µM), for the others: at the highest dose activity change, negative = inhibition, most hits filed as inhibitors | 5.9% of 310,000 active; further: potency means the concentration at half of the fitted maximal effect; on the % scale 0 is the no-effect control and ±100 the full control effect
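Cell-based growth assay: transgenic P. falciparum expressing firefly luciferase, cultured in red cells within RPMI 1640 containing 0.5% w/v Albumax, 24 mM bicarbonate and gentamycin. A drop in luciferase activity indicates inhibition.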
NS1 function inh: inhibitors of influenza NS1 protein function; Potency, µM (series often up to 46.1 µM), inactives show top-dose activity, positive = more growth; 0.4% of 270,000 active; calls by dose curve; further: potency means the concentration at half of the fitted maximal effect; actives are rising curves; nearly all actives have a fitted effect of over 50% in size
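OD600 was taken as the measure of yeast growth restored by compound in an NS1-expressing S. cerevisiae strain. Cells had been washed out of glucose medium and diluted 1:100 into galactose -URA medium, pH 6.0.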
AMA1-RON2 inh: inhibitors of Plasmodium falciparum AMA1-RON2 interaction; AlphaScreen AMA1-biotinylated RON2 peptide binding; Potency, µM (top dose mostly 58.2 µM), without a hit: at the top dose activity change, negative = inhibition, usual class: inhibitors; 0.2% of 360,000 active;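 further: potency means the concentration at half of the fitted maximal effect; 0% = vehicle wells and -100% = peptide control; nearly all actives have a fitted effect of over 45% in size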
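AMA1 (3D7) with his tag at 25 nM final met compounds first, then biotinylated RON2 peptide at 25 nM; detection used donor plus acceptor beads, 10 µg/mL apiece, read by AlphaScreen after 30 min at room temperature.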
SARS PLpro yeast-1: SARS-CoV PLP inhibition in yeast; S. cerevisiae expressing SARS-CoV PLpro, growth rescue; Potency, µM (titrated, usually from 32.9 µM), inactives show at the top dose activity, positive = growth rescue, most hits filed as activators; 0.19% of 330,000 active; calls by dose curve; further: potency means the concentration at half of the fitted maximal effect; 0% is about no effect; nearly all actives have a fitted effect of over 55% in size
Pf growth 96h: P. falciparum growth inhibition at 96 hours; P. falciparum luciferase reporter growth, 96 h; Potency, µM (top dose mostly 28.7 µM), inactives show top-dose activity change, negative = inhibition, usual class: inhibitors; 6.9% of 320,000 active; further: potency means the concentration at half of the fitted maximal effect; on the % scale 0 is the no-effect control and ±100 the full control effect
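Two parasite generations (96 h, 37 C, 5% CO2) of compound exposure in infected erythrocytes (0.05% parasitemia, 2% hematocrit). Luciferase-reporter P. falciparum; decreased luminescence indicates inhibited growth, aimed at apicoplast-acting delayed death.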
SARS PLpro yeast-2: Rescues yeast growth by inhibiting SARS-CoV PLpro | shares compounds with SARS PLpro yeast-1 | yeast expressing SARS-CoV PLpro, growth phenotype rescue | calls only | 19% of 1,000 active | AID 652038; call rule not given here
The depositor's hits bear a star; i = inactive; ? = inconclusive; . = no result shown; + = active, no number; [ ] = dose if it differs, or a comment. Unless noted, the call rests on the fitted dose curve; in most records, active means well fitted curve in the direction sought with a large enough effect; inconclusive means small, poorly fitted or top-dose-only effect, or another doubt; inactive means no such curve, though single readings can be large; an effect the other way counts as inactive or inconclusive.

SMILES	HCV inh	Pf growth 48h	NS1 function inh	AMA1-RON2 inh	SARS PLpro yeast-1	Pf growth 96h	SARS PLpro yeast-2
COc1ccc(-c2ccc3oc(-c4ccsc4)cc3c2)cc1	14%	.	.	1%	.	.	.
COc1cccc(C(=O)CSc2nnc(-c3cc(OC)c(OC)c(OC)c3)o2)c1	-9%	.	1%	-1%	?	27%	?
O=C(NCCS(=O)(=O)c1ccc(Br)cc1)c1ccc(Cl)cc1Cl	-3%	3%	0%	0%	9%	22%	.
CSCC[C@@H](CO)NC(=O)[C@H]1O[C@@H](n2ccc(=O)[nH]c2=O)[C@H](O)[C@@H]1O	.	.	.	15%	.	.	.
COc1ccccc1C(=O)N1CCCC(C)(C(=O)NS(=O)(=O)C2CC2)C1 (stereo unspecified)	.	.	.	10%	.	.	.
CCNC(=O)CN(c1ccccc1)S(=O)(=O)c1ccc(Cl)cc1	2%	.	6%	-7%	?	-27%	?
C=CCn1c(SCc2cc(=O)n3cc(C)ccc3n2)nnc1-c1cccc(C)c1	?	-29%	-5%	10%	11µM*	?	i
COc1cc(CNCc2ccccn2)ccc1OCc1ccc(Cl)cc1	-4%	?	-7%	-3%	?	-27%	i
O=c1c(N2CCOCC2)nsnc1N1CCOCC1	16%	15%	4%	-3%	?	-27%	i
COC(=O)CCC(C)C1CCC2C3CCC4CC(O)CCC4(C)C3CC(O)C12C (stereo unspecified)	11%	.	.	0%	.	.	.
Cc1ccc(C(NC(=O)C(C)C)c2cc([N+](=O)[O-])c3cccnc3c2O)cc1 (stereo unspecified)	13µM*	3%	4%	24%[2.32 µM]	?	22%	?
O=C(c1ccc(Cl)c(NC2=NC3CS(=O)(=O)CC3S2)c1)N1CCN(c2ccc(F)cc2)CC1 (stereo unspecified)	21%	-4%	-16%	6%	0%	29%	.
O=C(N/N=C/c1ccccn1)c1ccc(Br)cc1	-15%	?	-50%	71%	?	?	?
COC(=O)c1sc(S(=O)(=O)NC(C)C(=O)O)c(C(=O)OC)c1C (stereo unspecified)	23%	-13%	0%	16%	0%	16%	.
CC(C)C(=O)NC(c1cccs1)c1cc([N+](=O)[O-])c2cccnc2c1O (stereo unspecified)	?	?	-5%	18%	?	2%	i
S=C(NCCc1ccccc1)Nc1ccccn1	7%	50%	-2%	-4%	5.6µM*	?	+
O=C(CC1SC(N2CCCCC2)=NC1=O)Nc1cccc(C(=O)Nc2ncccc2O)c1 (stereo unspecified)	17%	-5%	.	61%	?	?	i
O=C(COC(=O)CNC(=O)c1ccccc1F)Nc1cccnc1Cl	-4%	12%	.	5%	-5%	17%	.
CCCCn1c(N)c(N(C(=O)CSc2nncn2-c2ccccc2)C2CCCC2)c(=O)[nH]c1=O	0%	.	.	-11%	.	.	.
Cc1csc2nc(SCC(=O)N3CCN(c4ccccc4)CC3)[nH]c(=O)c12	2%	-9%	9%	-18%	-2%	5%	.
Cc1ccccc1OCCOC(=O)c1cc(S(=O)(=O)N2CCCCC2)ccc1N1CCOCC1	11µM*	13µM*	.	-28%	10µM*	?	?
CC(C)C(=O)NC(c1cccc([N+](=O)[O-])c1)c1ccc2cccnc2c1O (stereo unspecified)	4µM*	3.7µM*	.	1%	3.2µM*	26%	i
COc1ccc(C2C=C(C34CC5CC(CC(C5)C3)C4)NC(=S)N2)cc1OC (stereo unspecified)	-24%	?	19%	15%	14µM*	9.3µM*	+
CNC(=O)[C@H]1O[C@@H](n2cnc3c(NCc4ccc(N)cc4)ncnc32)[C@H](O)[C@H]1O	.	.	-3%	.	.	.	.
CC(=O)c1cccc(CN2CCC(C(=O)Nc3ccc(Oc4cccnc4)cc3)CC2)c1	?	?	11%	-28%	?	?	i
SMILES	HCV inh	Pf growth 48h	NS1 function inh	AMA1-RON2 inh	SARS PLpro yeast-1	Pf growth 96h	SARS PLpro yeast-2
CC(C)CNC(=S)NC(=O)c1ccccc1Cl	16%	31%	10%	12%	?	37%	i
O=C(O)C1Nc2c(cccc2C(F)(F)F)C2C=CCC12 (stereo unspecified)	.	12%[0.00184 µM]	7%	.	-1%	5%	.
Cn1c(O)c(N=NC(=S)Nc2ccccc2F)c2cc(S(=O)(=O)N3CCOCC3)ccc21	?	?	.	72%	-3%	?	.
CC1CCCC(C)N1c1ccc(S(=O)(=O)N2CCOCC2)cc1Cl (stereo unspecified)	-2%	-19%	-11%	-2%	-22%	-2%	.
CC(=O)Nc1ccc(-c2ccnc3c2CC(C(=O)NCC2CCOCC2)O3)cc1 (stereo unspecified)	.	.	.	19%	.	.	.
CN(C)CCNC(=O)c1c(NC(=O)c2ccccc2)sc2c1CCCC2	?	?	4%	-11%	3%	36%	.
CC(C)Cc1ccc(CN2CCCC(NC(=O)Cn3cnnn3)C2)cc1 (stereo unspecified)	-7%	-7%	14%	0%	11%	?	.
CCc1nc(Cl)c(C#N)c2c1CCCC2	?	15%	1%	-19%	4µM*	?	i
CCc1sc(N)nc1-c1ccccc1	-8%	-1%	-12%	-2%	?	?	i
COc1ccccc1N(CC(=O)N/N=C/c1c(O)ccc2ccccc12)S(C)(=O)=O	?	0%	26%	70%	11µM*	-105%	+
O=C(N/N=C/c1ccccc1O)c1cccc(C(F)(F)F)c1	4µM*	?	3%	60%	?	?	i
O=C(CN1CCCc2ccccc21)N/N=C/c1c(O)ccc2ccccc12	10µM*	?	12%	2%	10µM*	?	i
CN(CC(=O)Nc1ccc(F)cc1)C(=O)COC(=O)c1cc(Br)c(Br)s1	-19%	.	.	-1%	.	.	.
COc1cc([N+](=O)[O-])c(C)cc1NC(=O)c1ccc(OC)c(OC)c1	.	.	.	0%	.	.	.
CCn1c(SCC(=O)Nc2sccc2C(N)=O)nnc1C1CC1	7%	9%	.	34%	-8%	3%	.
CCCCn1nnnc1C1(C)CCC(=O)N1Cc1ccc(OC)cc1 (stereo unspecified)	.	.	.	-4%	.	.	.
COCCn1c(SC(C)C(=O)NC2CCCCC2C)nc2ccccc2c1=O (stereo unspecified)	31%	6%	.	-23%	4%	-26%	.
COc1ccc(CCn2c(C)cc(C(=O)CCl)c2C)cc1OC	?	?	.	-11%	10µM*	?	+
Cc1cccc(CN2CCN(C(=O)c3cccc4ccccc34)CC2)c1	-17%	-26%	-25%	?	4%	?	.
CC(Sc1nnc(NCc2ccccc2)s1)C(=O)Nc1ccc2c(c1)C(=O)c1ccccc1C2=O (stereo unspecified)	?	40%	?	-17%	?	2%	+
